# Source: the supplement of paper PMC8728848
# This is one part of a sample in which the strongest signals are shown more often than they occur.
# What was measured:
# Assay in all cases: glycan array binding signal (z-score within array); higher = stronger binding
# Details in all cases: glycan notation: IUPAC condensed, linker removed
# [1] = target: Fuc(a1-2)Gal(b1-4)GlcNAc(b1-3)Gal(b1-4)GlcNAc
# Method in brief: (§1)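 The binding signal is a Z-score computed within each array. Data were drawn from 3228 arrays in the Consortium for Functional Glycomics database, restricted to those with a known protein sequence. Scores were averaged over arrays of the same protein sequence at different concentrations or buffers, and over linkers, and negative values can be taken as non-binding.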
# [2] = target: Fuc(a1-3)[Gal(b1-4)]GlcNAc6S
# Method in brief: as §1
# [3] = target: Gal(a1-4)Gal(b1-4)Glc
# Method in brief: as §1
# [4] = target: Gal(a1-4)GlcNAc
# Method in brief: as §1
# [5] = target: Gal(b1-3)GlcNAc(b1-3)Gal(b1-4)Glc
# Method in brief: as §1
# [6] = target: Gal(b1-4)GalNAc(b1-3)[Fuc(a1-2)]Gal(b1-4)GlcNAc
# Method in brief: as §1
# [7] = target: GlcNAc(b1-4)GlcNAc(b1-4)GlcNAc(b1-4)GlcNAc(b1-4)GlcNAc(b1-4)GlcNAc
# Method in brief: as §1
# [8] = target: Man(a1-2)Man(a1-2)Man(a1-6)[Man(a1-3)]Man
# Method in brief: as §1
# [9] = target: Man(a1-2)Man(a1-3)[Man(a1-2)Man(a1-6)]Man
# Method in brief: as §1
# [10] = target: Man(a1-2)Man(a1-3)[Man(a1-2)Man(a1-6)]Man(a1-6)[Man(a1-2)Man(a1-2)Man(a1-3)]Man
# Method in brief: as §1
# [11] = target: Man(a1-2)Man(a1-6)[Man(a1-3)]Man(a1-6)[Man(a1-2)Man(a1-2)Man(a1-3)]Man
# Method in brief: as §1
# [12] = target: Man(a1-2)Man(a1-6)[Man(a1-3)]Man(a1-6)[Man(a1-2)Man(a1-2)Man(a1-3)]Man(b1-4)GlcNAc(b1-4)GlcNAc
# Method in brief: as §1
# [13] = target: Man(a1-6)Man
# Method in brief: as §1
# [14] = target: Neu5Ac(a2-3)Gal(b1-3)GalNAc(b1-3)Gal(a1-4)Gal(b1-4)Glc
# Method in brief: as §1
# [15] = target: Neu5Ac(a2-3)Gal(b1-3)GalNAc(b1-3)Gal(b1-4)GlcNAc
# Method in brief: as §1
# [16] = target: Neu5Ac(a2-3)Gal(b1-4)GlcNAc(b1-2)Man(a1-3)[Neu5Ac(a2-6)Gal(b1-4)GlcNAc(b1-2)Man(a1-6)]Man(b1-4)GlcNAc(b1-4)GlcNAc
# Method in brief: as §1
# [17] = target: Neu5Ac(a2-3)Gal(b1-4)[Fuc(a1-3)]GlcNAc
# Method in brief: as §1
# [18] = target: Neu5Ac(a2-6)Gal(b1-4)GlcNAc(b1-2)Man(a1-3)[Neu5Ac(a2-6)Gal(b1-4)GlcNAc(b1-2)Man(a1-6)]Man(b1-4)GlcNAc(b1-4)GlcNAc
# Method in brief: as §1
# [19] = target: Neu5Ac(a2-6)Gal(b1-4)GlcNAc(b1-3)Gal(b1-4)GlcNAc
# Method in brief: as §1
# [20] = target: Neu5Ac(a2-8)Neu5Ac(a2-8)Neu5Ac(a2-3)Gal(b1-4)Glc
# Method in brief: as §1
# [21] = target: Fuc(a1-3)[Gal3S(b1-4)]GlcNAc6S
# Method in brief: as §1
# [22] = target: Fuc(a1-3)[Neu5Ac(a2-3)]Gal(b1-4)GlcNAc(b1-3)GalNAc
# Method in brief: as §1
# [23] = target: Gal(b1-3)GalNAc(b1-4)[Neu5Ac(a2-3)]Gal(b1-4)Glc
# Method in brief: as §1
# [24] = target: Gal(b1-3)[Fuc(a1-4)]GlcNAc(b1-3)Gal(b1-4)[Fuc(a1-3)]GlcNAc
# Method in brief: as §1
# [25] = target: Gal(b1-4)Glc6S
# Method in brief: as §1
# [26] = target: Gal(b1-4)GlcNAc(b1-2)Man(a1-6)Man(b1-4)GlcNAc(b1-4)GlcNAc
# Method in brief: as §1
# [27] = target: Gal(b1-4)GlcNAc(b1-2)Man(a1-6)[Man(a1-3)]Man(b1-4)GlcNAc(b1-4)GlcNAc
# Method in brief: as §1
# [28] = target: Gal(b1-4)GlcNAc(b1-6)[Gal(b1-3)]GalNAc
# Method in brief: as §1
# [29] = target: Gal3S(b1-3)[Fuc(a1-4)]GlcNAc
# Method in brief: as §1
# [30] = target: GalNAc(b1-3)Gal
# Method in brief: as §1
# [31] = target: GalNAc(b1-3)Gal(a1-4)Gal(b1-4)GlcNAc
# Method in brief: as §1
# [32] = target: GlcNAc(a1-4)Gal(b1-4)GlcNAc(b1-3)Gal(b1-4)[Fuc(a1-3)]GlcNAc(b1-3)Gal(b1-4)[Fuc(a1-3)]GlcNAc
# Method in brief: as §1
# [33] = target: GlcNAc(b1-2)Man(a1-3)[GlcNAc(b1-2)Man(a1-6)]Man(b1-4)GlcNAc(b1-4)GlcNAc
# Method in brief: as §1
# [34] = target: GlcNAc(b1-3)Gal(b1-4)Glc
# Method in brief: as §1
# [35] = target: Kdn(a2-3)Gal(b1-4)GlcNAc
# Method in brief: as §1
# [36] = target: Man(a1-2)Man(a1-2)Man(a1-3)Man
# Method in brief: as §1
# [37] = target: Man(a1-3)[Man(a1-6)]Man
# Method in brief: as §1
# [38] = target: Neu5Ac(a2-3)Gal(b1-3)[Neu5Ac(a2-3)Gal(b1-4)]GlcNAc
# Method in brief: as §1
# [39] = target: Neu5Ac(a2-6)Gal(b1-4)Glc
# Method in brief: as §1
# [40] = target: Neu5Ac(a2-8)Neu5Ac(a2-3)[GalNAc(b1-4)]Gal(b1-4)Glc
# Method in brief: as §1
# [41] = target: Neu5Ac9Ac(a2-3)Gal(b1-3)GlcNAc
# Method in brief: as §1
# [42] = target: Neu5Ac9Ac(a2-6)Gal(b1-4)GlcNAc
# Method in brief: as §1
# [43] = target: Neu5Gc(a2-3)Gal(b1-4)[Fuc(a1-3)]GlcNAc
# Method in brief: as §1
binder,measurement,setting,value
Surfactant Protein D (rat); Neck + Carbohydrate Recognition Domain (NCRD) (Rattus norvegicus) (protein) MLLFLLSALVLLTQPLGYLEAEMKTYSHRTMPSACTLVMCSSVESGLPGRDGRDGREGPRGEKGDPGLPGAAGQAGMPGQAGPVGPKGDNGSVGEPGPKGDTGPSGPPGPPGVPGPAGREGALGKQGNIGPQGKPGPKGEAGPKGEVGAPGMQGSAGARGAGPKGERGVPGERGVPGNTGAAGSAGAMGPQGSPGARGPPGLKGDKGIPGDKGAKGESGLPDVASLRQQVEALQGQVQHLQAAFSQYKKVELFPNGQSVGEKIFKTAGFVKPFTEAQLLCTQAGGQLASPRSAAENAALQQLVVAKNEAAFLSMTDSKTEGKFTYPTGESLVYSNWAPGEPNDDGGSEDCVEIFTNGKWNDRACGEKRLVVCEF,glycan array binding signal (z-score),[1],-0.183
same,glycan array binding signal (z-score),[2],0.145
same,glycan array binding signal (z-score),[3],-0.276
same,glycan array binding signal (z-score),[4],-0.242
same,glycan array binding signal (z-score),[5],-0.194
same,glycan array binding signal (z-score),[6],-0.02
same,glycan array binding signal (z-score),[7],-0.108
same,glycan array binding signal (z-score),[8],4.11
same,glycan array binding signal (z-score),[9],3
same,glycan array binding signal (z-score),[10],13.2
same,glycan array binding signal (z-score),[11],4.18
same,glycan array binding signal (z-score),[12],8.4
same,glycan array binding signal (z-score),[13],-0.223
same,glycan array binding signal (z-score),[14],-0.176
same,glycan array binding signal (z-score),[15],-0.198
same,glycan array binding signal (z-score),[16],-0.117
same,glycan array binding signal (z-score),[17],0.004
same,glycan array binding signal (z-score),[18],0.111
same,glycan array binding signal (z-score),[19],-0.105
same,glycan array binding signal (z-score),[20],-0.048
"Flo11 (Saccharomyces cerevisiae), Q1H8S8 (protein) MGSSHHHHHHSSGLVPRGSHMFPTALVPRGSSEGTSCNSIVNGCPNLDFNWHMDQQNIMQYTLDVTSVSWVQDNTYQITIHVKGKENIDLKYLWSLKIIGVTGPKGTVQLYGYNENTYLIDNPTDFTATFEVYATQDVNSCQVWMPNFQIQFEYLQGSAAQYASSWQWGTTSFDLSTGCNNYDNQGHSQTDFPGFYWNIDCDNNCGGTKSS",glycan array binding signal (z-score),[1],-0.01
same,glycan array binding signal (z-score),[21],1.26
same,glycan array binding signal (z-score),[22],3.1
same,glycan array binding signal (z-score),[23],2.88
same,glycan array binding signal (z-score),[24],-0.502
same,glycan array binding signal (z-score),[25],-0.505
same,glycan array binding signal (z-score),[26],-0.507
same,glycan array binding signal (z-score),[27],-0.506
same,glycan array binding signal (z-score),[28],-0.482
same,glycan array binding signal (z-score),[29],-0.502
same,glycan array binding signal (z-score),[30],3.63
same,glycan array binding signal (z-score),[31],4.27
same,glycan array binding signal (z-score),[32],0.071
same,glycan array binding signal (z-score),[33],-0.505
same,glycan array binding signal (z-score),[34],1.26
same,glycan array binding signal (z-score),[35],-0.496
same,glycan array binding signal (z-score),[36],-0.505
same,glycan array binding signal (z-score),[37],-0.502
same,glycan array binding signal (z-score),[14],3.08
same,glycan array binding signal (z-score),[38],-0.511
same,glycan array binding signal (z-score),[39],-0.507
same,glycan array binding signal (z-score),[40],3.67
same,glycan array binding signal (z-score),[41],-0.505
same,glycan array binding signal (z-score),[42],-0.494
same,glycan array binding signal (z-score),[43],3.45
